# Results reported in PubChem BioAssay (NCATS).
# Values joined by “and” are separate entries in the source; they are usually repeats but may differ in a detail not shown here. Equal values may be shown once. Unmarked numbers belong to inactive results. Records with an inconclusive call do not appear. Where a call stands in place of a potency, no number is given. Active and inactive are the calls of the source. Unless noted, calls follow the shape of the full dose curve.
# Key:
# [1] = molecular target: Ubiquitin carboxyl-terminal hydrolase 1 (Homo sapiens) (UniProt O94782); assay: Inhibitors of USP1/UAF1: Pilot qHTS (AID 504865; active = well fitted inhibition curve with a large enough effect;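 also: rhodamine fluorescence freed from ubiquitin-rhodamine substrate followed over time; top concentration of the series differs between compounds; nearly all actives have a fitted effect of over 35% in size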)
# Method in brief: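 Deubiquitinase activity followed as kinetic rhodamine fluorescence release from 150 nM Ub-Rho. 1 nM USP1/UAF1 with compound, after 15 min room-temperature preincubation, in HEPES pH 7.8 buffer containing TCEP, EDTA, BSA and Tween-20.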
# [2] = molecular target: Bile acid receptor (Homo sapiens) (UniProt Q96RI1); assay: qHTS assay for small molecule antagonists of farnesoid X receptor signaling (AID 588526)
# Method in brief: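 Antagonist mode: titrated compounds tested against chenodeoxycholic acid stimulation (normalized to 50 uM CDCA and DMSO) in GeneBLAzer HEK293T cells for 16 h. Beta-lactamase read by CCF4 fluorescence; IC50 from Hill fits.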
# [3] = molecular target: Glucocorticoid receptor (Homo sapiens) (UniProt P04150); assay: qHTS assay for small molecule agonists of glucocorticoid receptor signaling (AID 588532; active = well fitted curve in the direction sought with a large enough effect in the signal ratio, with a control signal flat; the % refers to the signal ratio); conditions: HeLa MMTV-bla, beta-lactamase ratio, agonist, 18 h; active compounds read high; percent of dexamethasone control, DMSO zero
# Method in brief: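 HeLa GRE-bla reporter cells; 18 h compound exposure at 37 C; 2 h CCF4 loading at room temperature; fluorescence at 460 and 530 nm; EC50 by Hill equation.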
# [4] = molecular target: Androgen receptor (Homo sapiens) (UniProt P10275); assay: qHTS assay for small molecule agonists of androgen receptor signaling (AID 588515; active = well fitted curve in the direction sought with a large enough effect in the signal ratio, with a control signal flat; the % refers to the signal ratio); conditions: AR-UAS-bla HEK293, beta-lactamase ratio, agonist 16 h; active compounds read high
# Method in brief: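 EC50 and efficacy came from Hill fits of titrations (up to 92 uM) normalized to 30 nM R1881 as 100% and DMSO as 0%. Compound exposure was 16 h at 37 C on AR-UAS-bla HEK293 cells, with a 405/460/530 nm CCF4 fluorescence read.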
# [5] = molecular target: Androgen receptor (Homo sapiens) (UniProt P10275); assay: qHTS assay for small molecule antagonists of androgen receptor signaling (AID 588516; active = well fitted curve in the direction sought with a large enough effect in the signal ratio, with a control signal flat, not every such curve was filed as active; the % refers to the signal ratio)
# Method in brief: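 Antagonist mode: inhibition of R1881-stimulated (10 nM final) bla reporter in GeneBLAzer AR HEK 293 cells, 16 h at 37C, compounds titrated. IC50 and efficacy from Hill-equation fits of 405/460–530 nm FRET ratios.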
# [6] = molecular target: Estrogen receptor (Homo sapiens) (UniProt P03372); assay: qHTS assay for small molecule antagonists of estrogen receptor alpha signaling (AID 588513; active = well fitted curve in the direction sought with a large enough effect in the signal ratio, with a control signal flat, not every such curve was filed as active; the % refers to the signal ratio)
# Method in brief: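 Antagonist mode: inhibition of 0.5 nM 17-beta-estradiol-driven beta-lactamase reporter in HEK 293 ER-alpha-UAS-bla cells, 18 h at 37C, CCF4 readout after 2 h at RT. Normalised to estradiol and DMSO; titration fitted to Hill.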
# [7] = molecular target: Estrogen receptor (Homo sapiens) (UniProt P03372); assay: qHTS assay for small molecule agonists of estrogen receptor alpha signaling (AID 588514); also: nearly all actives have a fitted effect of over 70% in size
# Method in brief: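 ER-alpha-UAS-bla GripTite HEK293 cells, 5000/well in 2% charcoal/dextran-stripped FBS medium, treated with compound titrations 18 h at 37 C. CCF4 beta-lactamase read by fluorescence after 2 h RT; normalised to 20 nM 17-beta-estradiol (100%) and DMSO (0%), Hill fit for EC50 and efficacy.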
# [8] = molecular target: DNA dC->dU-editing enzyme APOBEC-3G (Homo sapiens) (UniProt Q9HC16); assay: qHTS for inhibitors of Vif-A3G interactions: Validation (AID 588379; active = well fitted inhibition curve with a large enough effect)
# Method in brief: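 HeLa cells stably expressing Vif and A3G-eYFP, 700 cells/well, incubated overnight at 37 deg C, then exposed to compound overnight at 37 deg C. Inhibition of Vif-mediated degradation read as increased yellow fluorescence (Ex 488/Em 500-530) by laser-scanning cytometry.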
# Sequence of Bile acid receptor (Homo sapiens) (Q96RI1 whole entry, looked up): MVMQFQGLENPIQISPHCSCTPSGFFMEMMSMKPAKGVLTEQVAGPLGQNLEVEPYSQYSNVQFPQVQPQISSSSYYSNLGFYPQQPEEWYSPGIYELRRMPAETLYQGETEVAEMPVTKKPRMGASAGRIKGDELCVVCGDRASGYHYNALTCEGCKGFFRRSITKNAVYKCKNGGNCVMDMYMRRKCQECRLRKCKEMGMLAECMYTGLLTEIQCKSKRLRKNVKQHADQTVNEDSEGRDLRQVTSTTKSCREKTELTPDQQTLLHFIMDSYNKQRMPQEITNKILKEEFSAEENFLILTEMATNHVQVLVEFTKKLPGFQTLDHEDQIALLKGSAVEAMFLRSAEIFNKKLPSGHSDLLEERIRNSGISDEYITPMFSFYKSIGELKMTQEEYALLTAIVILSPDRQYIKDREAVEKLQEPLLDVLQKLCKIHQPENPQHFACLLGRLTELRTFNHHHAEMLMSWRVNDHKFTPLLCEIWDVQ
# Sequence of Estrogen receptor (Homo sapiens) (P03372 whole entry, looked up): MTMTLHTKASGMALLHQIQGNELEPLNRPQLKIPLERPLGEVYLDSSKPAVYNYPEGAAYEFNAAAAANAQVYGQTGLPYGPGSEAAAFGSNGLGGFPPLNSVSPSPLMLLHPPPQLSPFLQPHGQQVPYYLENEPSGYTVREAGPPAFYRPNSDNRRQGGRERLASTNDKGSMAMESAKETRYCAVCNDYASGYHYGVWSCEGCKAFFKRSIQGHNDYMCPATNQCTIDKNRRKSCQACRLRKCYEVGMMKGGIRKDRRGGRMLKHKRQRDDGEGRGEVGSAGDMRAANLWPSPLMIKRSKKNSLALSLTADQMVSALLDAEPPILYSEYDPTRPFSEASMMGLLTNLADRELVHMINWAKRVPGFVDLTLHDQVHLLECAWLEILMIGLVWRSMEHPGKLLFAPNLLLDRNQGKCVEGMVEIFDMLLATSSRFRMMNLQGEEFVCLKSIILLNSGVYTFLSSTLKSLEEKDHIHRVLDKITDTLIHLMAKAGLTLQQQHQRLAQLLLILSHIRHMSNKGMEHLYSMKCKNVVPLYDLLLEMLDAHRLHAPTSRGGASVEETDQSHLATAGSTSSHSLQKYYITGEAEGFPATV
# Sequence of Ubiquitin carboxyl-terminal hydrolase 1 (Homo sapiens) (O94782 whole entry, looked up): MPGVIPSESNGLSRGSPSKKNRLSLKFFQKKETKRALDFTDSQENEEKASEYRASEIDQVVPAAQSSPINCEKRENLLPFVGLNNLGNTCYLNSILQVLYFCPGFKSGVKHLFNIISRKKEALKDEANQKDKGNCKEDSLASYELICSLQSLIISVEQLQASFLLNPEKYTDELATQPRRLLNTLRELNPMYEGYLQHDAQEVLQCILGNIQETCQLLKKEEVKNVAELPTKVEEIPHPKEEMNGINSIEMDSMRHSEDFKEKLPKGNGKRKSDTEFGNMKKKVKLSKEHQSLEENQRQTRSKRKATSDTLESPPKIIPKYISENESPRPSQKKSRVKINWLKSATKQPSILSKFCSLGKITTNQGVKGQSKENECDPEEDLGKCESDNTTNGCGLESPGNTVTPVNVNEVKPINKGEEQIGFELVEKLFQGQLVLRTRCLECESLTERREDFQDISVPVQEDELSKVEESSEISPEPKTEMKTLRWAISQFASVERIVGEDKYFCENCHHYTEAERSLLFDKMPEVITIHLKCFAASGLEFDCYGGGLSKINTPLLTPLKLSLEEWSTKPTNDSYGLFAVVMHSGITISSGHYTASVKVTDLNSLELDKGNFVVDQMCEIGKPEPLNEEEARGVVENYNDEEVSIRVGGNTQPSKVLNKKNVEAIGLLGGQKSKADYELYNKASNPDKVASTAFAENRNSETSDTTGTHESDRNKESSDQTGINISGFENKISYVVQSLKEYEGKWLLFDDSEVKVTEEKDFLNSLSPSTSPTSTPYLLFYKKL
# Sequence of Glucocorticoid receptor (Homo sapiens) (P04150 whole entry, looked up): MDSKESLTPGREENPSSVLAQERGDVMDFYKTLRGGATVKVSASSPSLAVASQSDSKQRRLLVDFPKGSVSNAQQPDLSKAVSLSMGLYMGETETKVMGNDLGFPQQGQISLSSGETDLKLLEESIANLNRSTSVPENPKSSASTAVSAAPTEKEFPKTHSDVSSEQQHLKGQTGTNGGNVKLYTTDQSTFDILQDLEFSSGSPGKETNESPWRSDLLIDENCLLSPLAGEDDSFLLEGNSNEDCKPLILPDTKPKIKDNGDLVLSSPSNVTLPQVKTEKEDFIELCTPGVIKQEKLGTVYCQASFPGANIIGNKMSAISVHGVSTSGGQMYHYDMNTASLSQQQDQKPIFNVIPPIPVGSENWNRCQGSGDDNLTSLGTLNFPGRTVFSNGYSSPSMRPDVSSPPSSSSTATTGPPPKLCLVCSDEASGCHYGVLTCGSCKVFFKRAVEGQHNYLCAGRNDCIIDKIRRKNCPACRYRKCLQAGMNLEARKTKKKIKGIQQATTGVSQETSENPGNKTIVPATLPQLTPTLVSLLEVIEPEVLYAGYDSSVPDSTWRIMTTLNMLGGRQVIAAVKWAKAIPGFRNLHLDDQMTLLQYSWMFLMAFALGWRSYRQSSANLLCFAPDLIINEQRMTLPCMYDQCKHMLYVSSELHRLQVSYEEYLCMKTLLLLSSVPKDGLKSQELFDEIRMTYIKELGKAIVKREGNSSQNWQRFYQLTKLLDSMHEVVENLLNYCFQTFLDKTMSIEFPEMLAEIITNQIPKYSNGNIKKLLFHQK
# Sequence of Androgen receptor (Homo sapiens) (P10275 whole entry, looked up): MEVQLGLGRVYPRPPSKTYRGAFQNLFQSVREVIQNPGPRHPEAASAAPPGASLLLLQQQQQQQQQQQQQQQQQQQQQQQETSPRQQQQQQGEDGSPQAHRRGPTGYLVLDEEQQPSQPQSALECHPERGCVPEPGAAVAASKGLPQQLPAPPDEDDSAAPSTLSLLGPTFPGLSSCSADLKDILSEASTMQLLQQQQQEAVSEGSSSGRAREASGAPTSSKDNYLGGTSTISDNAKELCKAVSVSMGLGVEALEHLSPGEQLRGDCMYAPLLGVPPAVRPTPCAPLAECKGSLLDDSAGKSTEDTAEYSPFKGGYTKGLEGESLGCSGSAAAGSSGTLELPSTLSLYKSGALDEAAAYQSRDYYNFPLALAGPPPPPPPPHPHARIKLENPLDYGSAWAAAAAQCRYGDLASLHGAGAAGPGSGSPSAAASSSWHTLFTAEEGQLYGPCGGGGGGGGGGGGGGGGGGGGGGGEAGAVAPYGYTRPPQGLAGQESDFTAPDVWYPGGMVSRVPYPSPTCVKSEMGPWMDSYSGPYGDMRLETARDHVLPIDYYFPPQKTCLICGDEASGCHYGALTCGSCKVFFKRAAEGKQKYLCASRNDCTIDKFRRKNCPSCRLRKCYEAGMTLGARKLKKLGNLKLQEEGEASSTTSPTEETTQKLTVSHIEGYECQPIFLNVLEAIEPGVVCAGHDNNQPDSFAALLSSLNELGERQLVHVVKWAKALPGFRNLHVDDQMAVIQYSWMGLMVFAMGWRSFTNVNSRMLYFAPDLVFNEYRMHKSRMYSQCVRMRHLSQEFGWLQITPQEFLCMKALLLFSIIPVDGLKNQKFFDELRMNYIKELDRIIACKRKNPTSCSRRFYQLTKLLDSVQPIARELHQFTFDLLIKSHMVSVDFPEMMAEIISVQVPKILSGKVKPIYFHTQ
# Sequence of DNA dC->dU-editing enzyme APOBEC-3G (Homo sapiens) (Q9HC16 whole entry, looked up): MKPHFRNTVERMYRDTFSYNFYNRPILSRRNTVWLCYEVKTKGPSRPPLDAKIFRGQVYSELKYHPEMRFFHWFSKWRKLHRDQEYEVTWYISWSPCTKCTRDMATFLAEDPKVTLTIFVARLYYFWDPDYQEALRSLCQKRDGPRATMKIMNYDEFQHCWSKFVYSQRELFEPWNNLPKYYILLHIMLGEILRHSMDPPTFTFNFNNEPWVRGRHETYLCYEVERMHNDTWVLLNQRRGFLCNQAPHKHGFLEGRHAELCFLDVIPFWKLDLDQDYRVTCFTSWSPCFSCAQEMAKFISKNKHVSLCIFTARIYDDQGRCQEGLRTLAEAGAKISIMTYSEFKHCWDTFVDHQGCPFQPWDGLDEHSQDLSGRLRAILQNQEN
smiles,measurement,setting,value
CN(C(=O)C(Cl)Cl)c1ccc(OC(=O)c2ccco2)cc1,Potency,[1],inactive
Cc1cc(C(C)(C)C)c(O)c(C(C)(C)C)c1,Potency,[1],inactive
same,outcome,[2],inactive
same,activation,[3],-5.33% and 4.56%
CCN(CC)CCOc1ccc(/C(=C(\Cl)c2ccccc2)c2ccccc2)cc1,activation,[4],-16%
same,outcome,[5],inactive
same,activation,[3],7.97%
CCCCCCCCCCCC[N+](C)(C)Cc1ccccc1,activation,[4],-8.21%
same,outcome,[5],inactive
same,outcome,[2],inactive
same,activation,[3],1.25%
CC(=O)OC/C=C(C)/C=C/C=C(C)/C=C/C1=C(C)CCCC1(C)C,Potency,[1],inactive
same,outcome,[6],inactive
same,outcome,[7],inactive
CCCC(=O)c1cc(O)c(O)cc1O,outcome,[6],inactive
same,outcome,[7],inactive
same,activation,[4],-9.57%
same,outcome,[2],inactive
same,activation,[3],7.26%
CC(C)C(C)(C)C(C)(C)C(C)(C)S,outcome,[6],inactive
same,outcome,[7],inactive
same,activation,[4],-7.25% and 10.8%
same,outcome,[5],inactive
Brc1ccccc1-c1ccccc1,activation,[3],8.87%
Oc1ccccc1,outcome,[2],inactive
O=C(Oc1ccccc1)c1ccccc1O,outcome,[7],inactive
OCc1c[nH]c2ccccc12,Potency,[1],inactive
same,activation,[4],-13.7%
same,outcome,[5],inactive
same,outcome,[2],inactive
Nc1c[n+](N2CCOCC2)no1,Potency,[1],inactive
same,outcome,[8],inactive
CN1C(=O)c2ccccc2C1=O,activation,[3],-9.8%
C[C@@H](C1=C(CCN(C)C)Cc2ccccc21)c1ccccn1,Potency,[1],inactive
same,outcome,[8],inactive
CCOC(=O)NNc1nncc2ccccc12,Potency,[1],inactive
O=C(NO)c1ccccc1,outcome,[2],inactive
same,activation,[3],-5.9%
